Unmarked numbers belong to inactive results. How the calls were made is not given here.
Target: Pantothenate synthetase (Mycobacterium tuberculosis (strain ATCC 25618 / H37Rv)) (UniProt P9WIL5)
Assay: Recombinant Mtb pantothenate synthetase (PanC) inhibitors, coupled enzyme, confirmatory (AID 375);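 further: 0% = full reaction with vehicle and 100% = no enzyme background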
Conditions: coupled enzyme assay; at 10 µM, stronger effect = higher value

Chain of Pantothenate synthetase (Mycobacterium tuberculosis (strain ATCC 25618 / H37Rv)) (P9WIL5 whole entry, looked up): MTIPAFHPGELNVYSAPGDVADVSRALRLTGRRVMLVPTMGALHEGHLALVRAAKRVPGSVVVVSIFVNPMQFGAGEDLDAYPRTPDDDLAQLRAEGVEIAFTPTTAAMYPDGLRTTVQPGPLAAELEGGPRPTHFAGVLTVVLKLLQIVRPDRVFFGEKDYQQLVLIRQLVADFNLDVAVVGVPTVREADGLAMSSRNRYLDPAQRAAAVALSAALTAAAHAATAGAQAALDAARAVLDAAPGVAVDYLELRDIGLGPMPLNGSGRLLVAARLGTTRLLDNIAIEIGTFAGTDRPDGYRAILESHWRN

| SMILES | inhibition [%] |
| --- | --- |
| CN(C)c1ccc(C(=O)Nc2nnc(-c3ccc(Cl)cc3)o2)cc1 | 0 |
| N#CCc1nc2c3c4c(sc3ncn2n1)CCCC4 | 7 |
| CC(=O)O[C@H]1C[C@@H]2CC[C@@H]3[C@H](CC[C@@]4(C)[C@H]3C[C@H]([N+]3(C)CCCCC3)[C@@H]4OC(C)=O)[C@@]2(C)C[C@@H]1[N+]1(C)CCCCC1 | 0 |
| CC1CCCC(C)N1C(=O)CSc1nnc(-c2cccs2)o1 (stereo unspecified) | 1 |
| COc1ccc(C)cc1NC(=O)c1nc2nc(C)cc(C)n2n1 | 7 |
| COc1cc2c(=O)n(Cc3ccccc3)c(=O)n(CC(=O)NCc3ccco3)c2cc1OC | 7 |
| CCC(C)NC(=O)CS(=O)(=O)Cc1nc(-c2cccc(OC)c2)oc1C (stereo unspecified) | 0 |
| Cn1c(=O)c2c(nc(SCC(=O)O)n2Cc2cccc(C(F)(F)F)c2)n(C)c1=O | 8 |
| NCc1ccc(S(N)(=O)=O)cc1 | 2 |
| CC(=O)Nc1ccc(N=Cc2ccc[nH]2)cc1 | 0 |
| Cc1cc(C)c(C(=O)CSc2nnc(-c3ccccc3Br)o2)cc1C | 2 |
| Cc1cccc(N2C(=O)CC(N3CCN(c4cccc(C(F)(F)F)c4)CC3)C2=O)c1 (stereo unspecified) | 1 |
| Cc1cc(C)n2nc(S(=O)(=O)N(C)Cc3ccccc3)nc2n1 | 0 |
| COc1ccc(S(=O)(=O)NCc2ccc(C(=O)O)cc2)cc1 | 0 |
| COc1ccc(OC)c(NC(=O)C2C3CC4OC(=O)C2C4C3)c1 (stereo unspecified) | 0 |
| Cc1ccccc1OCc1nnc2n1CC(C)S2 (stereo unspecified) | 0 |

— PubChem BioAssay
